Compounds with a hit are over-represented: about 20% of the library has one in this group of screens.
Pf growth 96h – P. falciparum growth inhibition at 96 hours. AID 504834. Potency, µM (highest dose often 28.7 µM), for the others: top-dose activity change, negative = inhibition, hits mostly inhibitors. P. falciparum luciferase reporter growth, 96 h. 6.9% of 320,000 active; note: potency is the fitted concentration of half-maximal effect; % is set by controls: 0 for no effect and ±100 for the full control effect
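Cell-based qHTS: luciferase-tagged P. falciparum in erythrocytes (2% hematocrit, 0.05% parasitemia final) incubated with compounds for 96 hours, 37 C, 5% CO2; luciferase detection reagent then added and luminescence measured.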
Cycloheximide cs – counter-screen hit for Shiga toxin inhibitors, cycloheximide | cell reporter, cycloheximide protein synthesis inhibition counterscreen | max response, % | 12% of 300,000 active | AID 2314; in the data active = max response mostly above about 13%, no sharp cut-off; inactive = mostly below about 14%; note: read at 38.3 µM for the half of the compounds with a filed dose; 0% is about no effect
HCMV antiviral – blocks human cytomegalovirus replication. activity change, negative = inhibition, % at 57.5 µM. AID 1259415. 4.5% of 410,000 active. HFF cells, HCMV-luciferase reporter, 72 h; active compounds read low; in the data active = activity change below about -60%; inconclusive = no clear call, values can overlap the other calls; inactive = above about -39%; note: % is set by controls: 0 for no effect and ±100 for the full control effect
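After 16 h attachment at 37C, HFF cells received test compound and HCMV-luciferase (1 PFU/cell); reporter luminescence read 72 h later, data normalized against buffer-only and known inhibitor Salinomycin.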
Pf growth 48h – P. falciparum growth inhibition at 48 hours (one generation); P. falciparum luciferase growth in erythrocytes, 48 h; Potency, µM (doses to about 28.7 µM), for the others: at the highest dose activity change, negative = inhibition, usual class: inhibitors; 5.9% of 310,000 active; note: potency is the fitted concentration of half-maximal effect; % is set by controls: 0 for no effect and ±100 for the full control effect
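Read-out is firefly luciferase luminescence from an integrated reporter in P. falciparum, so falling signal marks reduced parasite growth. Infected erythrocytes were at 2% hematocrit and 0.1% parasitemia (final) in Albumax-supplemented RPMI 1640.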
Shiga inhibitor – blocks Shiga toxin action in Vero cells; 9.2% of 290,000 active; Vero cells, Shiga toxin protein synthesis inhibition reporter; AID 2315; inhibition, % at 38.7 µM; in the data active = inhibition mostly above about 28%, no sharp cut-off; inactive = mostly below about 43%; note: 0% is about no effect
* = called active by the depositor; i = inactive; ? = inconclusive; . = no result shown; [ ] = remark or other dose. Unless noted, calls come from the whole dose curve; as a rule, active = well fitted inhibition curve with a large enough effect; inconclusive = small, poorly fitted or top-dose-only effect, or another doubt; inactive = no such curve, though single readings can be large or run the other way.

SMILES | Pf growth 96h | Cycloheximide cs | HCMV antiviral | Pf growth 48h | Shiga inhibitor
CC1(C(=O)NS(=O)(=O)c2cccc(OC(F)F)c2)CCN1C(=O)Cc1cccs1 (stereo not drawn) | . | . | -15 | . | .
Cc1cc(=O)oc2cc(OCC(=O)N3CC(=O)Nc4ccccc43)c(Cl)cc12 | ? | . | 102 | 13µM* | .
COc1ccc(CNCCc2cccc(F)c2)c2ccccc12 | 13µM* | 6 | . | ? | -19
COc1ccc(-n2c(SCC(=O)NC3CCCCC3)nc3c([nH]c4ccccc43)c2=O)cc1 | . | . | 8 | . | .
O=C(N/N=C/C1CC=CCC1)c1ccc(Cl)cc1O (stereo not drawn) | 2.3µM* | 28* | 2 | 1% | 51
CCCCc1ncc(CN2CCCC(C(=O)c3ccc(SC)cc3)C2)[nH]1 (stereo not drawn) | 25%[5.75 µM] | -5 | -3 | 9.3µM* | -14
CCCc1c(C(=O)N/N=C(\C)c2ccccn2)nnn1-c1nonc1N | . | . | -98* | . | .
CC(=O)Nc1cc(-c2ccc(CO)cc2)cn2c(-c3cccc(C(F)(F)F)c3)cnc12 | . | . | 11 | . | .
C(=Cc1nc2ccccc2o1)c1ccc2c(c1)OCO2 | . | . | -22 | . | .
COc1c(N2CCN[C@H](C)C2)c(F)cc2c(=O)c(C(=O)O)cn(C3CC3)c12 | ? | -3 | . | ? | 16
COc1ccccc1N(C(=O)c1ccncc1)c1nc(-c2ccc([N+](=O)[O-])cc2)cs1 | ? | 2 | -4 | 9.3µM* | 18
O=C1Nc2ccccc2/C1=N/N=C/c1cccc(O)c1 | 24% | 49* | 2 | 2% | 48*
Cc1n[nH]c(=O)n(N=Cc2c[nH]c3ccccc23)c1=O | . | . | 40 | . | .
CC(C)Sc1nc(N)c2c3c(sc2n1)CN(C)CC3 | . | 16* | 50 | 1µM* | 21
CNC(=O)c1c(Br)cnn1-c1ccc(C)cc1 | 148% | 35* | 32 | 105% | 42*
Cn1cnnc1Sc1cc(N2CCN(S(=O)(=O)c3ccc(Cl)c(Cl)c3)CC2)ccc1[N+](=O)[O-] | -2% | -4 | -9 | 12µM* | 1
O=C(CSC(=S)N1CCSCC1)c1ccc(Cl)cc1 | 8% | 39* | 36 | 398% | 82*
COC(=O)C1CCN(C(=O)Cn2nnc(-c3ccccc3)n2)CC1 | 20% | 2 | -4 | 20% | 24
CC(=O)N1C[C@H]2CON(C)[C@H]2C[C@H]1c1cccc(-c2cc(Cl)cc(Cl)c2)c1 | . | . | 9 | . | .
COC(=O)c1sc2cccc(F)c2c1S(=O)(=O)NCc1ccccc1Cl | . | . | 1 | . | .
CCSc1nnc(NC(=O)CSc2nnc(CNC(=O)c3cc(OC)c(OC)c(OC)c3)o2)s1 | ? | -2 | 14 | 7% | -14
COC(=O)C1=C(c2ccccc2OCc2ccccc2)C[C@@H]2CC[C@H]1N2C(=O)NCCN1CCOCC1 | 4.7µM* | . | -9 | ? | .
CC(C(=O)Nc1cccc([N+](=O)[O-])c1)N1C(=O)NC2(CCCC2)C1=O (stereo not drawn) | -46% | 1 | -32 | -9% | 4
COc1cccc(C(=O)C2CCCN(Cc3c(C)n(C)n(-c4ccccc4)c3=O)C2)c1 (stereo not drawn) | 0% | -1 | -37 | -9% | -23
CCc1ccc2[nH]c3nc(SCC(=O)NCC4CCCO4)nnc3c2c1 (stereo not drawn) | 0% | -9 | ? | -2% | 7
SMILES | Pf growth 96h | Cycloheximide cs | HCMV antiviral | Pf growth 48h | Shiga inhibitor
O=C(Nc1nnc(C2CC2)s1)c1ccncc1 | 35% | 14 | 59 | 25% | 15
COc1cc(/C=C2\SC(=S)N(Nc3ncc(C(F)(F)F)cc3Cl)C2=O)ccc1O | ? | 14* | . | . | 29
O=C(/C=C/c1ccccc1Cl)NNC(=O)c1ccncc1 | 31% | . | -4 | 33% | .
COC(=O)C1=C(c2ccccc2OCc2ccccc2)C[C@@H]2CC[C@H]1N2C(=O)NCc1cccc(C(F)(F)F)c1 | ? | . | 1 | 10µM* | .
CC(C)OCCCN1CN(S(=O)(=O)c2cccs2)c2nc3ccccc3nc21 | 6% | 14* | 36 | -12% | 44
Cc1cc(C)nc(N2CCCC(C(=O)NCCc3ccccc3F)C2)n1 (stereo not drawn) | -18% | 2 | 23 | 5% | 28
CCn1cc(C(=O)N[C@@H](CCSC)C(=O)NCCCn2ccnc2)c(=O)c2cc3c(cc21)OCO3 | -22% | -7 | -26 | 11% | -3
CCn1c(=O)c2cc(C(=O)NCCc3ccc(OC)c(OC)c3)sc2c2ccccc21 | . | . | -11 | . | .
COc1cccc(N=Cc2c(O)c3ccccc3oc2=O)c1 | ? | 21* | 49 | 39% | 35
COc1c(/C=N/Nc2nc(N3CCCCC3)nc(N3CCCCC3)n2)cccc1[N+](=O)[O-] | ? | -2 | -92* | ? | 8
CNc1oc(-c2ccccc2F)nc1S(=O)(=O)c1ccc(C)cc1 | ? | 5 | 12 | 0% | -8
COc1ccc(OC)c(NC(=O)CCCNC(=O)Cn2cnc3sc(C)c(C)c3c2=O)c1 | ? | -2 | 7 | 5% | -5
Cc1cc(C(=O)NCc2cc(F)cc3c2OCOC3)nn1C | 47% | 0 | -38 | 1% | 17
COc1ccc2[nH]c3c(NCCN(C(C)C)C(C)C)ncnc3c2c1 | 0.47µM* | -5 | 12 | 2.6µM* | -6
COc1ccc(NC(=O)C2CCCN(S(=O)(=O)c3ccc4c(c3)CCCN4C(C)=O)C2)cc1 (stereo not drawn) | -22% | 4 | 0 | 12µM* | -1
COc1ccc(/C=C/C2=NNC(=O)CC2)cc1 | 205% | 27* | -1 | 97% | 66
CN(N=O)c1ccc(CC2CCc3ccccc32)cc1 (stereo not drawn) | . | . | 1 | . | .
COc1cccc(CN2CC(C(=O)N(C)C3CCOCC3)CCC2=O)c1 (stereo not drawn) | 34% | 14* | 3 | 2% | 17
COC(=O)c1nc2ccc(N3CCOCC3)cc2c(C)c1C(=O)OC | 385% | 22 | -4 | 180% | 57*
CN(C)c1ccc(/C=C2\SC(=O)N(CC(O)Cn3c4ccccc4c4ccccc43)C2=O)cc1 (stereo not drawn) | -2% | 1 | -3 | ? | -7
CNc1nc(SC)nc(N(C)C#N)n1 | -2% | -1 | 18 | 2% | 28
O=c1c2c(-c3ccc(Cl)cc3)ccnc2[nH]n1-c1ccccc1 | . | . | 1 | . | .
OC[C@@H]1CN(Cc2ccc(Cl)cc2)C[C@H](n2cnc3c(N4CCN(c5ccccc5)CC4)ncnc32)O1 | . | . | -8 | . | .
O=C(Nc1cccc(-c2nc3ncccc3o2)c1)c1sc2ccccc2c1Cl | 0% | -2 | 6 | 28% | -9
CNC1CCCN(c2c(F)cc3c(=O)c(C(=O)O)cn(C4CC4)c3c2OC)C1 (stereo not drawn) | 4.3µM* | . | . | 4.8µM* | .
SMILES | Pf growth 96h | Cycloheximide cs | HCMV antiviral | Pf growth 48h | Shiga inhibitor
CC1(C)Cc2c(c(N3CCOCC3)nc3snc(N)c23)CO1 | -10% | 1 | -102* | -6% | -11
Cn1c(=O)cc(OCCCC(=O)N2CCC3(CC2)OCCO3)c2ccccc21 | 0% | 1 | 157 | ? | -12
Cc1cc(C)cc(NC(=O)c2cccnc2)c1 | 139% | -1 | 8 | -7% | 2
COc1ccc(-n2nc3c(N4CCCC(C(=O)NCc5cccc(F)c5)C4)nnc(C)c3c2C)cc1 (stereo not drawn) | . | . | -84* | . | .
C=CCn1c(SCC(=O)Nc2ccc3c(c2)CCC3)nc2ccccc2c1=O | ? | -4 | -4 | 3% | -6
COCCCN(Cc1ccco1)C(=O)CSc1nc2ncccc2[nH]1 | 13µM* | 1 | -23 | 3% | 10
Cc1ncsc1CCOC(=O)c1ccccc1 | 47% | 38* | -21 | 128% | 58*
O=C(NCC(c1ccc(F)cc1)N1CCOCC1)c1ccc(-c2ccccc2)cc1 (stereo not drawn) | . | . | 41 | . | .
CN(C)c1ccc(/C=C2/SC(=O)N(CCN=C3NS(=O)(=O)c4ccccc43)C2=O)cc1 | -3% | 29* | 24 | -5% | 63*
COC(=O)C(C)Sc1nc2c([nH]c3ccccc32)c(=O)n1-c1ccc(OC)cc1 (stereo not drawn) | . | . | 20 | . | .
